Source: PubChem BioAssay
A selection: hits, their analogues and other compounds. The true share with any hit is near 13%.
HCV inhibitor: inhibitors of hepatitis C virus infection; Huh7.5.1 HCVcc-Cre infection, luciferase reporter, 44 h; Potency, µM (series often up to 41.8 µM), for inactives: at the highest dose activity change, negative = inhibition, most hits filed as inhibitors; 340,000 tested, 3.4% active; active = well fitted inhibition curve with a large enough effect; inconclusive = small, poorly fitted or top-dose-only effect, or another doubt; inactive = no such curve, though single readings can be large or run the other way; note: potency is the fitted concentration of half-maximal effect; % is set by controls: 0 for no effect and ±100 for the full control effect
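Luciferase read-out (15 sec integration) after a 15 min room-temperature substrate step quantifies HCVcc-Cre infection. Cells, 1,000 per well, had compound added 4 h post-plating, then virus at ~0.5 moi, and were cultured 44 h.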
CHX counter: affects cycloheximide protein synthesis inhibition readout, counter-screen; cell reporter, cycloheximide protein synthesis inhibition counterscreen; max response, %; 300,000 tested, 12% active; AID 2314; in the data active = max response mostly above about 13%, no sharp cut-off; inactive = mostly below about 14%; note: read at 38.3 µM for the half of the compounds with a filed dose; 0% is about no effect
Shiga inhibitor: Shiga toxin inhibition. Vero cells, Shiga toxin protein synthesis inhibition reporter. inhibition, % at 38.7 µM. 290,000 tested, 9.2% active; in the data active = inhibition mostly above about 28%, no sharp cut-off; inactive = mostly below about 43%; note: 0% is about no effect
FMDV antiviral: foot and mouth disease virus antiviral activity; AID 1159524; FMDV antiviral cell-based qHTS; 410,000 tested, 1.2% active; Potency, µM (doses to about 57.9 µM), without a hit: at the highest dose activity change, negative = inhibition, hits mostly inhibitors; calls by dose curve; tested in HEK293T cells; note: read-out not given here; potency is the fitted concentration of half-maximal effect; % is set by controls: 0 for no effect and ±100 for the full control effect; nearly all actives have a fitted effect of over 45% in size
Marburg entry inh: Marburg virus entry inhibition. Marburg virus pseudotyped entry inhibition, cell reporter. Potency, µM (doses to about 37.8 µM), without a hit: top-dose activity change, negative = inhibition, most hits filed as inhibitors. 300,000 tested, 1.8% active. AID 540276; calls by dose curve; tested in HEK293 cells; note: potency is the fitted concentration of half-maximal effect; % is set by controls: 0 for no effect and ±100 for the full control effect
Lassa entry inh: Lassa virus entry inhibition. Lassa virus pseudotype entry inhibition, cell reporter. Potency, µM (titrated, usually from 37.9 µM), for inactives: at the top dose activity change, negative = inhibition, actives largely listed as inhibitors. 300,000 tested, 1.2% active. AID 540256; calls by dose curve; tested in HEK293 cells; note: potency is the fitted concentration of half-maximal effect; % is set by controls: 0 for no effect and ±100 for the full control effect; nearly all actives have a fitted effect of over 50% in size
An asterisk follows results filed as active; ? = inconclusive; . = not tested or not shown; [ ] = remark or other dose.

SMILES	HCV inhibitor	CHX counter	Shiga inhibitor	FMDV antiviral	Marburg entry inh	Lassa entry inh
Cc1ccccc1C(=O)Nc1cccc(NC(=O)c2cccnc2)c1	-12.8%	-5.1	10.3	-13.7%	?	-8.3%
CCOC(=O)c1c(NC(=O)C2=C(C)NC(=S)NC2c2ccccc2C(F)(F)F)sc(C)c1C (centres undefined)	?	3.1	11.9	-18.9%	?	-28.8%
Cc1nc(C(=O)NC2CCOCC2)sc1C1(C)CC(c2ccccc2)=NO1 (centres undefined)	0.8%	10.5*	21.6	-24.9%	.	.
CCOc1ccccc1C(=O)Nc1nn[nH]n1	3.16µM*	-2.2	-7.4	-5.7%	9.9%[46.1 µM]	?
COc1ccc([C@H]2CC(=O)C=C(c3cc(C)ccc3OC)C2)cc1	7.94µM*	.	.	-7.9%	.	.
O=C(NC(=S)Nc1ccc2c(c1)OCCO2)c1ccc(F)cc1Cl	-16.8%	28.3*	33.8*	41.5%	-30.8%	-2.1%
O=C(CCn1c(=O)c2sccc2n(CC(=O)OCc2ccccc2)c1=O)NCc1ccccc1	6.2%	-3.3	-6.1	-8.8%	?	-16.9%
CCC(=O)Nc1ccc2c(c1)ncn2-c1ccccc1	-2.6%	33.4*	85.4*	14.8%	0.4%	?
Cc1cc2nc(-c3ccc[nH]c3=O)n(Cc3ccc(F)cc3)c2cc1C	4.3%	11.6*	22.8	-1.3%	-11.9%[46.1 µM]	-12.0%[46.1 µM]
O=C(c1cc(Cl)ccc1[N+](=O)[O-])N1CCc2ccccc2C1	7.3%	-1.9	-6.6	-5.7%	2.4%	4.5%
CC(C)(C)c1ccc(Oc2ccc(NC(=O)CCC(=O)OCC(=O)c3ccccc3)cc2)cc1	.	.	.	-13.5%	1.3%[46.1 µM]	?
COc1ccc(NS(=O)(=O)c2ccc3oc(SC(C)C(N)=O)nc3c2)cc1 (centres undefined)	10µM*	1.0	-16.3	-22.6%	?	?
CC(=O)c1cccc(NC(=S)N2CCC(Cc3ccccc3)CC2)c1	-26.5%	-3.5	27.7	-16.1%	-0.2%[14.2 µM]	-9.4%
COc1ccc(NC(=O)c2cnc(SC)nc2)cc1	-13.1%	31.6*	41.4	47.2%	.	.
CC(C)c1ccc(C(=O)N(c2ccccn2)C(C)c2ccco2)cc1 (centres undefined)	-8.9%	29.8*	90.5*	117.9%	0.7%	?
CCn1cc(Br)c(C(=O)Nc2ccc(C(=O)OC(C)C)cc2)n1	?	35.6	54.9	21.0%	2.7%	.
CNC(=S)N1N=C(c2ccc(OC)cc2)CC1c1ccc(N(C)C)cc1 (centres undefined)	11.2µM*	14.0	42.3	4.9%	?	?
Cc1ccccc1NS(=O)(=O)c1ccc(C(=O)N2CCN(c3ccccn3)CC2)cc1	?	1.2	10.7	-20.0%	?	-19.3%[46.1 µM]
O=C(/C=C/c1ccccc1)NC(NC(=S)Nc1cccc(Cl)c1)C(Cl)(Cl)Cl (centres undefined)	?	-2.2	11.1	-19.4%	?	9.2µM*
Cc1ccc(C(=O)Nc2cccc(C(=O)N/N=C/c3ccccc3F)c2)cc1	-13.4%	47.0*	71.7*	14.2%	3.7%[46.1 µM]	?
COc1ccc(/C=C/c2ccc3cccc(O)c3n2)cc1Br	?	47.7*	115.3*	51.4%	.	.
COc1cc(-c2nnc(SCCOc3ccc(C)c(Cl)c3)o2)cc(OC)c1OC	.	.	.	-6.3%	?	4.6%[46.1 µM]
Cc1ccc(C(=O)Nc2cc3c(cc2C)n(C)c(=O)c(=O)n3C)cc1	.	.	.	0.0%	.	7.6%[46.1 µM]
COc1c(C)cc(C(=O)C2CCCN(C3CCOCC3)C2)cc1C (centres undefined)	0.5%	2.3	-1.6	-3.3%	-7.7%[46.1 µM]	14.7%[46.1 µM]
O=C(CCc1ccccc1)Nc1cccnc1	9.7%	13.4*	104.3*	41.9%	.	.
CCCn1c(SCC(=O)c2cc(OC)ccc2OC)nnc1-c1ccco1	-20.4%	-1.1	-5.0	-9.7%	0.0%	-6.7%
Cc1cc(C(=O)N/N=C/c2ccc(OCc3ccccc3)cc2)c(C)o1	?	21.7*	55.9	18.7%	-0.7%[46.1 µM]	?
C=CCNc1oc(-c2cccs2)nc1C#N	?	18.8*	51.4*	0.0%	-11.3%	17.7%
